Unmarked numbers belong to inactive results. For some assays here: Results with a measured potency or affinity are listed apart. The source made the active and inactive calls. Unless noted, the rule behind the calls is not given here.
What was measured:
[1] = antimalarial activity against Dd2 strain (AID 2302;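 active = growth inhibition above 50% at the single 2 µM test dose, taken to imply half-maximal potency below 2 µM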;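 note: 0% = DMSO untreated growth and 100% = chloroquine plus artemisinin killed control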); settings: P. falciparum Dd2 in RBCs, LDH growth readout, 72 h; at 2 µM; hits give high values
[2] = human hepatoma cell viability loss – ATP luminescence, cytotoxicity control for P. falciparum antimalarial project, primary screen (AID 2303;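 active = inhibition above 50%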;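 note: 0% = DMSO wells and 100% = digitonin-killed cells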); settings: HepG2 viability, 24-48 h, at 10 µM, hits give high values
[3] = molecular target: L-lactate dehydrogenase (Plasmodium falciparum (isolate CDC / Honduras)) (UniProt Q27743); assay: PfLDH activity inhibition – cell lysate, 3D7 strain, counter-screen for P. falciparum growth inhibition project (AID 2304);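 note: 0% = vehicle and 100% = reference inhibitor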; settings: P. falciparum 3D7 crude extract, LDH APAD/NBT absorbance; at 2 µM; hits give high values
[4] = inhibition of 3D7 malaria parasite growth – strain 3D7 (AID 2306);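 note: 0% = DMSO wells and 100% = chloroquine plus artemisinin control wells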; settings: P. falciparum 3D7 erythrocytic growth, LDH absorbance, 72 h; at 2 µM; hits give high values
[5] = molecular target: Calcium-dependent protein kinase 1 (Plasmodium falciparum (isolate 3D7)) (UniProt P62344); assay: PfCDPK1 kinase inhibitors, biochemical, TCAMS library (AID 1159585; cut-off not given, nearly all actives have IC50 up to about 0.98 µM;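 note: inhibitors leave more ATP so luminescence rises with inhibition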); settings: recombinant PfCDPK1, Kinase-Glo ATP depletion luminescence
[6] = molecular target: Plasmodium falciparum protein kinase 6 (PK6, PF3D7_1337100) (UniProt Q8IDW1); assay: PfPK6 kinase inhibitors, biochemical, TCAMS library (AID 1159586); settings: recombinant PfPK6, Kinase-Glo ATP depletion luminescence
[7] = molecular target: Protein kinase 7 (PK7), Plasmodium falciparum 3D7 (PF3D7_0213400) (UniProt Q7YTF7); assay: inhibition of Plasmodium PK7 catalytic activity – biochemical, TCAMS antimalarial set, Kinase-Glo luminescence (AID 1159587); settings: recombinant PfPK7, Kinase-Glo ATP depletion luminescence
[8] = molecular target: Calcium-dependent protein kinase 4 (Plasmodium falciparum (isolate 3D7)) (UniProt Q8IBS5); assay: PfCDPK4 kinase inhibitors, biochemical, TCAMS library (AID 1159588; cut-off not given, nearly all actives have IC50 up to about 0.91 µM); settings: recombinant PfCDPK4, Kinase-Glo ATP depletion luminescence
Calcium-dependent protein kinase 4 (Plasmodium falciparum (isolate 3D7)), sequence (Q8IBS5 whole entry, looked up): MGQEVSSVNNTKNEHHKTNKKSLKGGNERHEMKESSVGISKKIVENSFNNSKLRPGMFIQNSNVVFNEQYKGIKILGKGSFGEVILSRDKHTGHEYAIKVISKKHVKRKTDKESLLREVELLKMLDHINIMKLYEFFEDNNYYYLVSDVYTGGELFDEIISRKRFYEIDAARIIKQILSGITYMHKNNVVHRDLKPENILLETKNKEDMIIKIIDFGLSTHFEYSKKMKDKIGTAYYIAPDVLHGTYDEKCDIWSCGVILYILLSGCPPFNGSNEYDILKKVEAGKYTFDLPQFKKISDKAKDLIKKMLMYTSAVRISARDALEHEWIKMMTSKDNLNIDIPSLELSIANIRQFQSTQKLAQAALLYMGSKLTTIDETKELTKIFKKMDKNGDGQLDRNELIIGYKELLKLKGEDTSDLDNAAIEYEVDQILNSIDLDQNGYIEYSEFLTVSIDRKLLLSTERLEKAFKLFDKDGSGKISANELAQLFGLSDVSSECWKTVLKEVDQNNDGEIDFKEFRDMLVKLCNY

Calcium-dependent protein kinase 1 (Plasmodium falciparum (isolate 3D7)), sequence (P62344 whole entry, looked up): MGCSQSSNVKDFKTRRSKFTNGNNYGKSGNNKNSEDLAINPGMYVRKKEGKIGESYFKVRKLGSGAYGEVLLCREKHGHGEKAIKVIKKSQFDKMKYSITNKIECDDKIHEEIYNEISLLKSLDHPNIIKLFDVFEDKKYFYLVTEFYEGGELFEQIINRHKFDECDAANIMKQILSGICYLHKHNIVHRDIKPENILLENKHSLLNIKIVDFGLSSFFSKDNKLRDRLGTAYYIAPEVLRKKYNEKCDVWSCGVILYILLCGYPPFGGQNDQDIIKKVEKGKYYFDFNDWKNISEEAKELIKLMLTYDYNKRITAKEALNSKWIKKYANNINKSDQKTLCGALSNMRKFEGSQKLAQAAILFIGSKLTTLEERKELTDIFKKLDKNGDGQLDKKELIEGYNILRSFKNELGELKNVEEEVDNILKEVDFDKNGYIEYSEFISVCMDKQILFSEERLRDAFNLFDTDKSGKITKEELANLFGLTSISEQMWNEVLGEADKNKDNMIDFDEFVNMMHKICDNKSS
Plasmodium falciparum protein kinase 6 (PK6, PF3D7_1337100), sequence (Q8IDW1 1-305): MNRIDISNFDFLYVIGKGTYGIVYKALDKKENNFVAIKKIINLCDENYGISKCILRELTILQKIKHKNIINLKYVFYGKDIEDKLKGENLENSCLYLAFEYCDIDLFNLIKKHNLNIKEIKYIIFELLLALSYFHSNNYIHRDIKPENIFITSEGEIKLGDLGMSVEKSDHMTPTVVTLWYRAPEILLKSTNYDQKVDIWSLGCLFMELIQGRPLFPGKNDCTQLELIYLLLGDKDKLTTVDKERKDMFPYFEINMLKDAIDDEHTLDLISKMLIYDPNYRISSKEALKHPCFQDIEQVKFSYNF
Protein kinase 7 (PK7), Plasmodium falciparum 3D7 (PF3D7_0213400), sequence (Q7YTF7 1-343): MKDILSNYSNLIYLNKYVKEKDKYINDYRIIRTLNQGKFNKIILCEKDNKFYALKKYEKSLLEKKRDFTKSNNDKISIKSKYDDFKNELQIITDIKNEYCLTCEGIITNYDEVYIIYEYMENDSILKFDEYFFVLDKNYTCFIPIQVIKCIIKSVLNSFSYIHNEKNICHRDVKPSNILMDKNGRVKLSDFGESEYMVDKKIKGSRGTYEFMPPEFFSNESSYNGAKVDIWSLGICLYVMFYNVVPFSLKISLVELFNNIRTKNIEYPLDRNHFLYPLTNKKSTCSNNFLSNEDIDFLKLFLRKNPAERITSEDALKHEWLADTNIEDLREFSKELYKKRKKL
L-lactate dehydrogenase (Plasmodium falciparum (isolate CDC / Honduras)), sequence (Q27743 whole entry, looked up): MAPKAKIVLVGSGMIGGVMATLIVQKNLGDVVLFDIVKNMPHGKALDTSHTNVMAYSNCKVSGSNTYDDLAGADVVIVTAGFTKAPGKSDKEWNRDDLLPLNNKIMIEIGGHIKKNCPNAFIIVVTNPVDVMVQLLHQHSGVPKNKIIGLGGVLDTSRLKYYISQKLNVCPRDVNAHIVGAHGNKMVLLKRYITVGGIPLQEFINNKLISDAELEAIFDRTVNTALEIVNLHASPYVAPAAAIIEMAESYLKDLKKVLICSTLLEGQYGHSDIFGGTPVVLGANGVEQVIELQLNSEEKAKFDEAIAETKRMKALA

SMILES | growth inhibition [1] | inhibition [2] | inhibition [3] | growth inhibition [4] | outcome [5] | outcome [6] | outcome [7] | outcome [8]
CCOC(=O)/C(=N\OC(C(=O)OC(C)(C)C)c1ccccc1)c1csc(NC(c2ccccc2)(c2ccccc2)c2ccccc2)n1 (stereo not given) | 68% (active) | 14% | 5% | 89% (active) | inactive | inactive | inactive | inactive
CCCCCCOc1ccccc1C(=O)NCCOc1ccc(Cl)cc1 | 37% | 16% | 4% | 84% (active) | inactive | inactive | inactive | inactive
CC(C)NCc1ccc(-c2ccc(-c3nc4ccc(C(F)(F)F)cc4[nH]3)cc2)cc1 | 98% (active) | 16% | 0% | 100% (active) | inactive | inactive | inactive | inactive
CC(C)[C@H](NC(=O)c1c(F)cccc1F)C(=O)Nc1ccc(Cc2nc3ccccc3s2)cc1 | 72% (active) | 3% | 0% | 82% (active) | inactive | inactive | inactive | inactive
Cc1noc(C)c1-c1cccc(CNCc2ccc(-c3ccc(-c4nc5ccc(C(F)(F)F)cc5[nH]4)s3)cc2)c1 | 99% (active) | 54% (active) | 3% | 102% (active) | inactive | inactive | inactive | inactive
CN(C)c1ccc(-c2ccc(C(=O)NC3CCN(Cc4ccc(F)cc4)CC3)s2)cc1 | 19% | 34% | -1% | 87% (active) | inactive | inactive | inactive | inactive
O=C(NC1CCN(CCC(NC(=O)c2ccccc2)c2ccc(Cl)c(Cl)c2)CC1)c1ccc(Cl)cc1 (stereo not given) | 36% | 17% | -2% | 97% (active) | inactive | inactive | inactive | inactive
CS(=O)(=O)CCCNCc1ccc(-c2cc3c(Nc4ccc(OCc5ccccc5)cc4)ncnc3cn2)o1 | 16% | 10% | -8% | 87% (active) | inactive | inactive | inactive | inactive
CCN1CCC(N(Cc2ccc(-c3ccc(Cl)cc3)cc2)C(=O)Cn2c(CCc3cccc(F)c3F)cc(=O)c3ccccc32)CC1 | 95% (active) | 100% (active) | -7% | 99% (active) | inactive | inactive | inactive | inactive
COc1ccc(CN2CCC(NCc3cccc(-n4ccnc4)c3)CC2)cc1 | 93% (active) | 10% | -5% | 100% (active) | inactive | inactive | inactive | inactive
CCOC(=O)c1c(C)n(-c2ccccc2)c2ccc(OC(=O)c3ccc(S(=O)(=O)N(CC)CC)cc3)cc12 | 63% (active) | -6% | -3% | 94% (active) | inactive | inactive | inactive | inactive
Cc1c(Cc2ccc(F)cc2)c(Cl)nc2nc(N)nc(N)c12 | 1% | 66% (active) | -2% | 92% (active) | inactive | inactive | inactive | inactive
O=C(/C=C/c1ccc(Cl)c(Cl)c1)NCCCCCCN1CCCN(C(=O)Nc2cc(F)cc(F)c2)CC1 | -1% | 25% | -6% | 99% (active) | inactive | inactive | inactive | inactive
NCc1ccc(CNCc2cccc(-c3ccc(-c4nc5ccccc5[nH]4)cc3)c2)cc1 | 58% (active) | 10% | -8% | 100% (active) | inactive | inactive | inactive | inactive
CC(=O)Nc1ccc(Cl)c(Cl)c1 | 98% (active) | 5% | 9% | 95% (active) | inactive | inactive | inactive | inactive
Cc1cc(NC2CCN(CC3CCCCC3)CC2)nc(Nc2ccccc2Cl)n1 | 31% | 28% | 4% | 100% (active) | inactive | inactive | inactive | inactive
CC(C)NC(C)(C)CN(Cc1ccc(-c2ccc(C(F)(F)F)cc2)cc1)C(=O)Cn1c(CCc2cccc(F)c2F)nc(=O)c2ccccc21 | 68% (active) | 44% | 3% | 94% (active) | inactive | inactive | inactive | inactive
COc1ccc2ncc(F)c(CCN3CCC(CNCc4cccc5c4OCO5)CC3)c2n1 | 37% | 39% | -2% | 93% (active) | inactive | inactive | inactive | inactive
O=C(CCc1nc2c(cnn2-c2ccccc2)c(=O)[nH]1)NC1CCSc2ccccc21 (stereo not given) | 52% (active) | 10% | -2% | 95% (active) | inactive | inactive | inactive | inactive
Cc1ccccc1OCC(O)CNC1CCC(NCC(O)COc2ccccc2C)CC1 (stereo not given) | 24% | 96% (active) | 0% | 98% (active) | inactive | inactive | inactive | inactive

SMILES | growth inhibition [1] | inhibition [2] | inhibition [3] | growth inhibition [4] | outcome [5] | outcome [6] | outcome [7] | outcome [8]
Nc1nc2c(ncn2COC2COP(=O)(O)OC2)c(=O)[nH]1 (stereo not given) | 54% (active) | 7% | 7% | 81% (active) | inactive | inactive | inactive | inactive
COc1cc2nc(N3CCC(CNC(=O)c4ccc(-c5ccc(C(F)(F)F)cc5)cc4)CC3)nc(N)c2cc1OC | 100% (active) | 94% (active) | 3% | 100% (active) | inactive | inactive | inactive | inactive
O=C(Nc1ccc([N+](=O)[O-])cc1Cl)c1cc(Br)cc(Cc2ccccc2)c1O | 96% (active) | 75% (active) | -1% | 84% (active) | inactive | inactive | inactive | inactive
COc1cccc(-c2cc(C(=O)Nc3cc(Oc4ccc(O)cc4)cc([N+](=O)[O-])c3)on2)c1 | 30% | 16% | 7% | 89% (active) | inactive | inactive | inactive | inactive
CCOc1c(CNCCCNc2cc(=O)c3ccccc3[nH]2)cc(I)cc1C(C)(C)C | 89% (active) | 17% | -4% | 102% (active) | inactive | inactive | inactive | inactive
COc1ccc(Cn2ncc3c4c(N)nc(N)nc4ccc32)cc1OC | 95% (active) | 68% (active) | 3% | 94% (active) | inactive | inactive | inactive | inactive
COc1cc(-c2[nH]c(-c3ccc(OCCN(C)C)cc3)cc2-c2ccncc2)ccc1Cl | 33% | 3% | 1% | 93% (active) | inactive | inactive | inactive | inactive
CCCCCCn1c(Sc2ccc(C#N)c([N+](=O)[O-])c2)nnc1-c1ccc(Cl)cc1 | 48% | 23% | 0% | 93% (active) | inactive | inactive | inactive | inactive
OCC1CCN(Cc2ccc(-c3cccc(-c4nc5ccc(C(F)(F)F)cc5[nH]4)c3)cc2)CC1 | 73% (active) | 19% | -4% | 99% (active) | inactive | inactive | inactive | inactive
CC1(C)N=C(N)N=C(N)N1OCc1ccc2ccccc2c1 | 97% (active) | 65% (active) | -9% | 94% (active) | inactive | inactive | inactive | inactive
COc1ccc(NC(=O)Nc2ccc(-c3ccc(-c4nc5ccccc5[nH]4)cc3)cc2)cc1 | 27% | 22% | 5% | 100% (active) | inactive | inactive | inactive | inactive
CC1(C)N=C(N)NC(NOCc2ccc(Cl)c(Cl)c2)=N1 | 27% | 5% | 2% | 96% (active) | inactive | inactive | inactive | inactive
CCOc1ccc(Br)cc1/C=C/C(=O)Nc1ccc2c(c1)CCCN(C)C2 | 17% | 40% | -1% | 90% (active) | inactive | inactive | inactive | inactive
c1ccc(COc2ccnc(NCCCOc3cccc(CN4CCCCC4)c3)c2)cc1 | 51% (active) | 22% | -2% | 101% (active) | inactive | inactive | inactive | inactive
COc1ccc(CN2CCCN(Cc3cccc(NC(=O)c4cc5ccccc5s4)c3)CC2)cc1 | 32% | 32% | 5% | 94% (active) | inactive | inactive | inactive | inactive
CCC[C@@H]([C@@H](CC1CCCCC1)C(=O)N[C@H](C(=O)Nc1nccs1)C(C)(C)SCCNC(=O)OCC)N(O)C=O | 98% (active) | 45% | 0% | 99% (active) | inactive | inactive | inactive | inactive
Cc1ncccc1C(=O)Nc1ccc(-c2cccc(-c3nc4c(C)cccc4[nH]3)c2)cc1 | 31% | 6% | -5% | 95% (active) | inactive | inactive | inactive | inactive
OCCN1CCN(c2nc(Nc3cccc(F)c3)c3cnn(-c4ccccc4)c3n2)CC1 | 76% (active) | 89% (active) | -2% | 100% (active) | inactive | inactive | inactive | inactive
CN(C(=O)c1nn(-c2ccccn2)c2nccc(-c3cccs3)c12)C1CCCCC1 | 1% | 4% | -1% | 87% (active) | inactive | inactive | inactive | inactive
O=S(=O)(Nc1cccc(CCN2CCC(N3CCCCC3)CC2)c1)c1ccccc1C(F)(F)F | 32% | 21% | 1% | 82% (active) | inactive | inactive | inactive | inactive

From PubChem BioAssay
